Among the data in ChEMBL document CHEMBL1201862, “PubChem BioAssay data set” (2004) are AC50 values, retold here.

Hit rate of the full screen: of about 310,000 compounds, about 1,900 (0.61%) were called active. Not shown: some 8% with an inconclusive outcome. The calls are words filed in the database; no cut-off is given here. Shown is part of a subset that was picked to be rich in actives.

This test is described as follows: qHTS for Stage-Specific Inhibitors of Vaccinia Orthopoxvirus: mCherry Reporter Primary qHTS. Format: functional. As to conditions: read-out: Potency. Background: Quantitative high-throughput screening tests each substance at several concentrations.
With `Cc1cccc2c1N(CCCCI)C=S2C` (stereo not drawn), the AC50 was 4.47 µM (active). Consider `C[C@H]1O[C@@H](O[C@H]2[C@@H](O)C[C@H](O[C@H]3[C@@H](O)C[C@H](O[C@H]4CC[C@@]5(C)[C@H](CC[C@@H]6[C@@H]5CC[C@]5(C)[C@@H](C7=CC(=O)OC7)[C@@H](O)C[C@]65O)C4)O[C@@H]3C)O[C@@H]2C)C[C@H](O)[C@@H]1O` [GITOXIN], for which the AC50 is 355 µM (active). The figure for `CN(C)C(=O)CCc1ccc2c3c([nH]c2c1)[C@]1(C)[C@@H](C(=O)N2CCCCC2)C[C@H](CC(=O)NCCN2CCOCC2)C(=O)N1CC3` is 316 µM (active).
